Assay [1] is described as follows: Human pregnane X receptor (PXR) small molecule agonists, qHTS cell viability counter screen (AID 1346977). Note: nearly all actives have a fitted effect of over 50% in size. Note: potency is the fitted concentration of half-maximal effect. The procedure, abridged: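 PXR-Luc HepG2, 2,000 cells/well, 5% charcoal-stripped FBS; 5hr settle; cpd 24hr, 37C/5% CO2; CellTiter-Fluor at 23hr, read 1hr later (fluorescence).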
On the technique in general: In qHTS, concentration-response curves come from the screen itself.

Assay [2] can be described thus: Caspase-3/7 induction in HepG2 cells by small molecules, qHTS assay (AID 1346978). Note: nearly all actives have a fitted effect of over 15% in size. Note: potency is the fitted concentration of half-maximal effect. The method in brief: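 Wild-type HepG2 cells, 2,000/well, settled 5 hr at 37 C and 5% CO2, then compound-treated for 17 hr; caspase-3/7 activity read by luminescent Caspase-Glo 3/7 after 30 min at room temperature.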
Assay [3] can be described thus: Caspase-3/7 induction in CHO-K1 cells by small molecules, qHTS cell viability counter screen (AID 1346979). Note: nearly all actives have a fitted effect of over 35% in size. Note: potency is the fitted concentration of half-maximal effect. The procedure, abridged: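 Cells (CHO-K1, wild type) are plated at 1,500 per well and incubated 5hr. Test compounds in DMSO are then pinned in, followed by 16hr at 37C and 5% CO2. Viability is read by CellTiter-Fluor fluorescence after 1hr.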
Assay [4] is described as follows: Caspase-3/7 induction in CHO-K1 cells by small molecules, qHTS assay (AID 1346980). Note: nearly all actives have a fitted effect of over 15% in size. Note: potency is the fitted concentration of half-maximal effect. The procedure, abridged:
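Wild-type CHO-K1 cells exposed to compounds for 17hr at 37 C, 5% CO2. Caspase-3/7 activity then measured by Caspase-Glo 3/7 luminescence after 30min at room temperature.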

Assay [5] in a line: Caspase-3/7 induction in HepG2 cells by small molecules, qHTS cell viability counter screen (AID 1346981). Note: nearly all actives have a fitted effect of over 30% in size. Note: potency is the fitted concentration of half-maximal effect. The procedure, abridged:
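Multiplexed with the caspase-3/7 assay: HepG2 cells, 16 hr compound treatment, CellTiter-Fluor viability detection by fluorescence.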

The target of assay [6] is Nuclear receptor subfamily 1 group I member 2 (Homo sapiens) (UniProt O75469). The assay is described as follows: Human pregnane X receptor (PXR) small molecule agonists, qHTS assay (AID 1346982). Note: nearly all actives have a fitted effect of over 35% in size. Note: potency is the fitted concentration of half-maximal effect. The method in brief:
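We seeded PXR-Luc HepG2 cells in assay medium containing 5% charcoal-stripped FBS, added compounds 5 hr later, incubated 24 hr, and read luminescence with ONE-Glo reagent.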

The target is the same in assay [7]. The experiment in a line: CYP3A4 induction through human pregnane X receptor (PXR) by small molecules, qHTS assay (AID 1346984). Note: nearly all actives have a fitted effect of over 40% in size. The method in brief: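 qHTS, concentration-response format: HepG2 DPX-2 line, PXR/CYP3A4-luc. Exposure 24 h, 37C. Substrate Luciferin-IPA 3uM final, 3 h. Detection One-Glo, 30 min RT.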
Assay [8] addresses Cytochrome P450 2D6 (Homo sapiens) (UniProt P10635). The experiment in a line: Cytochrome P450 Family 2 Subfamily D Member 6 (CYP2D6) small molecule antagonists: luciferase reporter qHTS assay (AID 1671196). Note: nearly all actives have a fitted effect of over 50% in size. Note: potency is the fitted concentration of half-maximal effect. The method in brief:
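Luminescence (RLU), read 20 min after detection reagent, indicated CYP2D6 conversion of proluciferin to luciferin during a 1 h NADPH-dependent reaction at room temperature.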

Assay [9] concerns the target Nuclear receptor subfamily 1 group I member 2 (Rattus norvegicus) (UniProt Q9R1A7). The experiment in a line: Rat pregnane X receptor (rPXR) activation by small molecules, qHTS assay (AID 1346983). Note: nearly all actives have a fitted effect of over 20% in size. As to conditions: rPXR luciferase reporter cells, One-Glo luminescence, 24 h; max activation: hits give high values. The procedure, abridged:
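Cell-based rPXR activation assay: rPXR cells, 2,000 per well, rested 5hr at 37 C, then exposed to compounds in DMSO for 24 hr at 37 C. Luciferase activity read by One-Glo luminescence after 30 min at room temperature.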

Where “and” joins values, the source holds several entries; their conditions need not be identical. Identical values can stand only once. A number with no mark means an inactive call. Records with an inconclusive call do not appear. Calls of active or inactive are those of the source. Calls come from the whole dose curve; as a rule, active = well fitted curve in the direction sought with a large enough effect in the repeat runs; inconclusive = weak or mixed curves; inactive = no such curve, though single readings can be large; an effect the other way counts as inactive or inconclusive.
% is set by controls: 0 for no effect and ±100 for the full control effect.

Chain of Nuclear receptor subfamily 1 group I member 2 (Rattus norvegicus) (Q9R1A7 whole entry, looked up): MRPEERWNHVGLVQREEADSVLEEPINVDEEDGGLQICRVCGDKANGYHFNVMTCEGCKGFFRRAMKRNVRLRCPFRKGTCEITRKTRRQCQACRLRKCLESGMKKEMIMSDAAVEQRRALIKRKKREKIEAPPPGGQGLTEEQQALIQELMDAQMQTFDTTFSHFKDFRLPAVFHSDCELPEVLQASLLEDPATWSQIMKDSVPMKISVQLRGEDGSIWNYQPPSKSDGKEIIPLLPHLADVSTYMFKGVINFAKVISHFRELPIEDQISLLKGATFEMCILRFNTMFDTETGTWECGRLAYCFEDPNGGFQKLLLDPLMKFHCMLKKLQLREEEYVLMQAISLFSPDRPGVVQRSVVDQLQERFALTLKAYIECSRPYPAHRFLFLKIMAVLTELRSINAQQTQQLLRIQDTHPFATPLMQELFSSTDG
Chain of Nuclear receptor subfamily 1 group I member 2 (Homo sapiens) (O75469 whole entry, looked up): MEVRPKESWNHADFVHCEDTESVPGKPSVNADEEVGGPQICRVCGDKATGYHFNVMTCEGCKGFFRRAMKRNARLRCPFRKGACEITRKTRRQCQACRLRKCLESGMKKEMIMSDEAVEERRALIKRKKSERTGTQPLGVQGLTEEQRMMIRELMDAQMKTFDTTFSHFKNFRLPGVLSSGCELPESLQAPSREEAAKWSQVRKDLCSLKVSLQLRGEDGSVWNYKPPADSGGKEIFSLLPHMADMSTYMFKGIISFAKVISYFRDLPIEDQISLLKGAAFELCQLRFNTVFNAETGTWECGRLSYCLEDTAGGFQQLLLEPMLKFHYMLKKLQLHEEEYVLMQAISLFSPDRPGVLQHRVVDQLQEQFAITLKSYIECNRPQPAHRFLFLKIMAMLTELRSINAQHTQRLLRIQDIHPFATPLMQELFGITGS
Chain of Cytochrome P450 2D6 (Homo sapiens) (P10635 whole entry, looked up): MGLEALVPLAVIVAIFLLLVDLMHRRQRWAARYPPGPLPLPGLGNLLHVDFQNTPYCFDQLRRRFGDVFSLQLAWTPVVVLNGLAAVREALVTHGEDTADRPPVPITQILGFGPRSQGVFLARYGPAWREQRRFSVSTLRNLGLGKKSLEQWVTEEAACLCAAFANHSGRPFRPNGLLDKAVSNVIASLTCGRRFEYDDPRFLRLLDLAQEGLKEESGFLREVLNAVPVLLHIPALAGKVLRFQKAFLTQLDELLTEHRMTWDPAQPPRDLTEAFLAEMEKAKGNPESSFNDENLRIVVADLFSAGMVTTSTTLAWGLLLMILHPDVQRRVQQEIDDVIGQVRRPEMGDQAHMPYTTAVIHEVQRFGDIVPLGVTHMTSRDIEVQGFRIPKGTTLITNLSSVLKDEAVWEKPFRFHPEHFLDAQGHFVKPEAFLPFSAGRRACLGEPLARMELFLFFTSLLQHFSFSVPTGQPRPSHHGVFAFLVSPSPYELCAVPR

`COc1cccc2c1C(=O)c1c(O)c3c(c(O)c1C2=O)C[C@@](O)(C(=O)CO)C[C@@H]3O[C@H]1C[C@H](N)[C@H](O[C@@H]2CCCCO2)[C@H](C)O1`: the Potency in assay [1] was 1.68 µM (active); in assay [2], 2.37 µM (active); in [3], 6.68 µM (active); in [5], 8.41 µM (active). Also, the Potency result in assay [4], in assay [6] and in assay [7] was “inactive” throughout.
Regarding `CCCC(c1cc(C(C)(C)C)c(O)cc1C)c1cc(C(C)(C)C)c(O)cc1C`, the Potency in assay [1] was 17.4 µM (active); in [2], 24.6 µM (active); in [3], 13.9 µM (active); in [5], 22 µM (active); in assay [6], 1.96 µM (active); in [8], 28.6 µM (active). In addition, the Potency result in [4] was “inactive”.
On to `Clc1ccc2nsnc2c1NC1=NCCN1`, for which the Potency result in assay [1], in assay [2], in assay [3], in assay [4], in assay [5] and in [6] was “inactive” in each case. The Potency result in [7] is “inactive”. Further, in [9], the max activation is -3.32%. The Potency in assay [8] was 12.3 µM (active).
For the compound `O=C(NOCC1CC1)c1ccc(F)c(F)c1Nc1ccc(I)cc1Cl`, the Potency in assay [1] was 18.8 µM (active); in [3], 18.8 µM (active); in assay [5] it was 26.6 µM (active). Also, the Potency result in [2], in [4], in [6] and in [8] was “inactive” in each case.
As for `O=C(Nc1cccc(Cl)c1)OCC#CCCl`, the Potency is 54.5 µM (active) in [1]; 30.6 µM (active) in [3]; 27.3 µM (active) in assay [5]; 13.7 µM (active) in assay [6]; 39.9 µM (active) in [8]. Besides, the Potency result in assay [2] and in [4] was “inactive” throughout.
Turning to `C=CC(=O)OCC(CO)(COCC(COC(=O)C=C)(COC(=O)C=C)COC(=O)C=C)COC(=O)C=C`, the Potency was 3.03 µM (active) in assay [1]; 6.04 µM (active) in assay [2]; 0.76 µM (active) in assay [3]; 0.48 µM (active) in assay [4]; 3.81 µM (active) in [5]; 1.91 µM (active) in assay [6]. Further, in assay [8], the Potency is 15.7 µM (active).
For `COC(=O)C1=C(C)NC(C)=C(C(=O)OCC(C)C)C1c1ccccc1[N+](=O)[O-]` (centres undefined), the Potency in assay [1] is 61.1 µM (active); in [3] it was 61.1 µM (active) and 29.8 µM (active); in assay [5], 54.5 µM (active). The Potency entry in [2] and in assay [4] was “inactive” throughout.
In the case of `Cc1cc2c(cc1C(F)(F)F)N(C(=O)Nc1ccc(Oc3cccnc3C)nc1)CC2`, the Potency was 43.9 µM (active) in assay [1]; 24.7 µM (active) in [3]; 27.7 µM (active) in [5]; 13.9 µM (active) in [6]; 22.8 µM (active) in [8]. Further, the Potency entry in [2] and in assay [4] was “inactive” throughout.
For the compound `O=C1c2c(O)ccc(Nc3ccc(CCO)cc3)c2C(=O)c2c([N+](=O)[O-])ccc(O)c21`, the results for the Potency in assay [1], in [3] and in assay [5] were 43.3 µM (active), 54.5 µM (active) and 54.5 µM (active), respectively. For the same compound, the Potency result in assay [2] and in assay [4] was “inactive” each time.
In the case of `Cc1cc(C2CCCCC2)n(O)c(=O)c1`, the Potency in assay [1] is 26.6 µM (active); in assay [3], 23.7 µM (active). The Potency result in assay [2], in assay [4], in assay [5], in assay [6], in [7] and in assay [8] was “inactive” each time. Besides, the max activation in [9] was -2.39%.
Turning to `O=C(N/N=C/c1ccccc1O)c1ccncc1`, the Potency result in [1], in assay [2], in assay [4], in [5], in [6] and in [7] was “inactive” throughout. Besides, the Potency in assay [3] is 7.5 µM (active); in [8] it was 27.5 µM (active). Further, in [9], the max activation is -3.33%.
Consider `Cc1onc(-c2c(Cl)cccc2Cl)c1C(=O)N[C@@H]1C(=O)N2[C@@H]1SC(C)(C)[C@@H]2C(=O)O`, for which the Potency result in assay [1], in assay [2], in [3], in [4], in assay [5] and in assay [6] was “inactive” each time.
Regarding `COc1cc(/C=C/C(=O)O[C@H]2CC[C@]34C[C@]35CC[C@]3(C)[C@@H]([C@H](C)CCC=C(C)C)CC[C@@]3(C)[C@@H]5CC[C@H]4C2(C)C)ccc1O`, the Potency entry in assay [1], in assay [3], in assay [4], in assay [5], in assay [6] and in assay [7] was “inactive” each time. Also, the Potency result in assay [8] is “inactive”. Further, the Potency in assay [2] is 15 µM (active). For the same compound, the max activation in [9] is -10.7%.
`O=C(c1ccc(F)cc1)C1CCN(CCn2c(=O)[nH]c3ccccc3c2=O)CC1`: the Potency entry in assay [1], in [2], in assay [3], in assay [4], in assay [5] and in [6] was “inactive” in each case.
As for `CCCCN(CCCC)C(=O)N(CCCC)CCCC`, the Potency result in assay [1], in [2], in assay [3], in assay [4], in [5] and in assay [6] was “inactive” in each case.
As for `Cc1nc(-c2ccc3c(c2)CCN(CCC2CCC(NC(=O)/C=C/c4ccc(F)cc4)CC2)CC3)no1` (centres undefined), the Potency result in assay [1], in [2], in assay [4], in assay [5], in [6] and in assay [8] was “inactive” throughout. For the same compound, in [3], the Potency was 6.87 µM (active).
Take `Fc1ccc(C(c2ccc(F)cc2)N2CCN(C/C=C/c3ccccc3)CC2)cc1`: the Potency in [1] is 29.8 µM (active); in assay [3], 33.5 µM (active). The Potency result in [2] and in assay [4] was “inactive” each time.
On to `CC(C)CCCCCCCCCCCCCCC(=O)O`, for which the Potency entry in [1], in assay [2], in assay [3], in [4], in assay [5] and in assay [6] was “inactive” throughout. For the same compound, the Potency result in assay [8] was “inactive”.

Source of the values: PubChem BioAssay (Tox21).
